# Assay results reported in PubChem BioAssay.
# Activity calls are given as the source filed them. Unless noted, no rule for the calls is given here.
# What was measured:
# [1] = compounds binding Alexa647 anti-His antibody – biochemical, small-molecule microarray, 635 nm fluorescence, artefact control for SMM control protein annotation, primary screen (AID 1128); conditions: higher = more signal;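 also: score merges feature fluorescence with signal-to-noise for each printed compound spot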
# [2] = tested on: Human papillomavirus type 1a E7 protein (residues 1-88); assay: HPV1a E7 small-molecule binders, primary screen, biochemical, small-molecule microarray, residues 1-88, 635 nm (AID 1129); conditions: small-molecule microarray binding, fluorescence 635 nm; higher = more signal
# [3] = target: Focal adhesion kinase 1 (Homo sapiens) (UniProt Q05397); assay: PTK2 protein binding on printed compound slides – biochemical, small-molecule microarray, 635/667 nm fluorescence, BSA, DTT, primary screen (AID 1130); conditions: 635 nm fluorescence, higher = more signal;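 also: composite of spot emission at 667 nm and signal to noise over triplicate slides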
# [4] = tested on: Fibrinogen (Alexa647-labelled); assay: Alexa647-fibrinogen binding to printed small molecules – biochemical, small-molecule microarray, 635/667 nm fluorescence, artefact control for SMM control-protein annotation, profiling panel (AID 1131); conditions: fibrinogen-A647 binding fluorescence, higher = more signal;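 also: z-score merges 667 nm fluorescence with per-spot signal-to-noise over triplicate slides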
# [5] = target: Follistatin (Homo sapiens) (UniProt P19883); assay: FST protein binding to printed compounds – biochemical, small-molecule microarray, 635/667 nm fluorescence, primary screen (AID 1132); conditions: 635 nm fluorescence, higher = more signal
# [6] = target: Fibroblast growth factor 2 (Homo sapiens) (UniProt P09038); assay: basic fibroblast growth factor binding to printed compounds – biochemical, small-molecule microarray, 635/667 nm fluorescence, primary screen (AID 1133); conditions: FGF2, fluorescence 635/667, higher = more signal
# [7] = JC-1 mitochondrial potential readout, lung cancer cells – cell-based, A549, JC-1 fluorescence, basal, 24 h, 100 nL, profiling panel (AID 1138); conditions: higher = more signal;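 also: A549 lung adenocarcinoma cells under basal conditions with no added stimulus; test concentration not given here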
# Lefty1 = Lefty1 protein binding to printed compounds – biochemical, small-molecule microarray, 635/667 nm fluorescence, primary screen (AID 1139); conditions: fluorescence 635/667, higher = more signal
# [8] = tested on: wheat germ agglutinin (Triticum aestivum), Alexa647-labelled; assay: Alexa647-WGA lectin binding to printed small molecules – biochemical, small-molecule microarray, 635/667 nm fluorescence, artefact control for SMM control-protein annotation, profiling panel (AID 1140); conditions: WGA-A647 binding, 635 nm fluorescence, higher = more signal;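 also: score merges 667 nm feature emission with signal to noise over triplicate slides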
# [9] = target: Luciferin 4-monooxygenase (Photinus pyralis) (UniProt P08659); assay: inhibition of purified Photinus pyralis luciferase – biochemical, luminescence, purified enzyme, 2006 set, primary screen (AID 1141); conditions: purified firefly luciferase, SteadyGlo luminescence, 30 min; higher = more signal, called active from +8 up or from −8 down;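 also: cell-free assay with purified firefly luciferase at 100 ng per well in PBS; test concentration not given here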
# [10] = tested on: Wnt5a (protein binding on small-molecule microarray); assay: small molecules binding Wnt5a protein – biophysical, small-molecule microarray, 635/667 nm fluorescence, primary screen (AID 1142); conditions: 635 nm fluorescence, higher = more signal;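 also: fluorescence read at 667 nm with signal to noise per printed feature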
# [11] = ATP-based viability of Huh7 replicon cells – cell-based, CellTiter-Glo luminescence, basal, 48 h, cytotoxicity control for HCV replication inhibitor project, primary screen (AID 1143); conditions: higher = more signal, called active from +8 up or from −8 down;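 also: Huh7 hepatoma cells carrying a hepatitis C replication reporter with no stimulus; test concentration not given here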
# [12] = Pseudomonas biofilm growth suppression – PAO1 strain, BacTiter-Glo luminescence, LB-PBS, primary screen (AID 1144); conditions: P. aeruginosa PAO1 biofilm, 12 h, higher = more signal
# [13] = basal CRE-LacZ reporter activity in PC12 – cell-based, unstimulated, primary screen (AID 1145); conditions: no forskolin, luminescence, 4.5 h, higher = more signal, called active from +8 up or from −8 down
# [14] = forskolin-driven CRE-LacZ activity in PC12 – cell-based, CRE-LacZ reporter, forskolin-stimulated, primary screen (AID 1146); conditions: luminescence, 4.5 h, higher = more signal, called active from +8 up or from −8 down;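 also: PC12 cells with 6xCRE LacZ reporter stimulated by forskolin 10 µM; beta-galactosidase reporter signal reflecting CREB driven transcription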
# [15] = target: Streptavidin (Streptomyces avidinii) (UniProt P22629); assay: compounds binding control protein streptavidin – biophysical, small-molecule microarray, 635/667 nm fluorescence, artefact control for SMM compound annotation, primary screen (AID 1147); conditions: higher = more signal;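 also: signal reflects streptavidin binding to arrayed compounds as a control protein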
# [16] = probe aInhba binding on compound microarray – biochemical, small-molecule microarray, 635/667 nm fluorescence, primary screen (AID 1148); conditions: higher = more signal;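 also: score merges 667nm spot fluorescence with signal-to-noise for antibody binding to printed compounds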
# Torsin-1A (Homo sapiens) [17] = target: Torsin-1A (Homo sapiens) (UniProt O14656); assay: TOR1A wild-type binding on microarray – cell lysate, small-molecule microarray, lysate, 635/667 nm, primary screen (AID 1149); conditions: COS7 hTOR1A-WT lysate, 635 nm fluorescence, higher = more signal
# Torsin-1A (Homo sapiens) [18] = target: Torsin-1A (Homo sapiens) (UniProt O14656); assay: torsin A mutant lysate binding on microarrays – cell lysate, small-molecule microarray, COS7 lysate, 635/667 nm fluorescence, primary screen (AID 1150); conditions: COS7 hTOR1A mutant lysate, 635 nm fluorescence, higher = more signal;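 also: score pools 667 nm emission and signal to noise measuring lysate protein binding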
# [19] = tested on: Sonic hedgehog protein (Shh); assay: Sonic hedgehog microarray binding compounds – biochemical, small-molecule microarray, 635/667 nm fluorescence, primary screen (AID 1151); conditions: 635 nm fluorescence, higher = more signal;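 also: Shh protein binding to compounds spotted on small-molecule microarray slides; score combines spot fluorescence intensity with signal-to-noise across triplicate slides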
# Sequence of Focal adhesion kinase 1 (Homo sapiens) (Q05397 whole entry, looked up): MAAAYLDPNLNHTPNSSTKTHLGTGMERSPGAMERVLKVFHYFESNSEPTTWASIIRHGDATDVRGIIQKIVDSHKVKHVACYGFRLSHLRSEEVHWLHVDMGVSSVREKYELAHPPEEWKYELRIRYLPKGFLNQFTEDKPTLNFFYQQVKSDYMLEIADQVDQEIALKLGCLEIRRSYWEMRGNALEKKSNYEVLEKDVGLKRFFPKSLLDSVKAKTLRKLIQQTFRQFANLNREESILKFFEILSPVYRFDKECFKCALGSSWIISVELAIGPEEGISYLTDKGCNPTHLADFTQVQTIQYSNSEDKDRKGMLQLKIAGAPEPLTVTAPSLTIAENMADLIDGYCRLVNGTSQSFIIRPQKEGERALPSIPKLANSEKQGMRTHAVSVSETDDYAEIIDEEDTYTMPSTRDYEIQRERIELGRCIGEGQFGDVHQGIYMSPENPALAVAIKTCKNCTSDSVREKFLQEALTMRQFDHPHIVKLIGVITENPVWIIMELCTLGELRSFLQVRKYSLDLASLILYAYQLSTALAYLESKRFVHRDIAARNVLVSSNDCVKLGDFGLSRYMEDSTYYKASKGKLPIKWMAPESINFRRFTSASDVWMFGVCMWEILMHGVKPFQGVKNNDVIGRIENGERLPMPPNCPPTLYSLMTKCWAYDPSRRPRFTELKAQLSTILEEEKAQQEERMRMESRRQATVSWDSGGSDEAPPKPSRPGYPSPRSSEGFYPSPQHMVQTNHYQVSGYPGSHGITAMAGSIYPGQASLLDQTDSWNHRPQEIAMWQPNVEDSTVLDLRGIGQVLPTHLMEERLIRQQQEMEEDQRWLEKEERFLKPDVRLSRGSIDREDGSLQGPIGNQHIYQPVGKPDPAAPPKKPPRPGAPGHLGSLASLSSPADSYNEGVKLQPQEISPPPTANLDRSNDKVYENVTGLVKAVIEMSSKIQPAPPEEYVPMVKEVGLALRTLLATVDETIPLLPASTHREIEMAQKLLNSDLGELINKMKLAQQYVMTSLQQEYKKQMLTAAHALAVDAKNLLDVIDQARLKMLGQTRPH
# Sequence of Fibroblast growth factor 2 (Homo sapiens) (P09038 whole entry, looked up): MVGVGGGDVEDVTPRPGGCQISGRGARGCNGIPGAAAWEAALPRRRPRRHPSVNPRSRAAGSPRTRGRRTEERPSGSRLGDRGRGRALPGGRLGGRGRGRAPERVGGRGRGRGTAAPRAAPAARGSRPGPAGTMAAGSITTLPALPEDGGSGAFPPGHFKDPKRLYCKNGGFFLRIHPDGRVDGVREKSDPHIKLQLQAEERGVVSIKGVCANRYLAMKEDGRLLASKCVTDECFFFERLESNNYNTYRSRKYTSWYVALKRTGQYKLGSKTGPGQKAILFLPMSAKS
# Sequence of Follistatin (Homo sapiens) (P19883 whole entry, looked up): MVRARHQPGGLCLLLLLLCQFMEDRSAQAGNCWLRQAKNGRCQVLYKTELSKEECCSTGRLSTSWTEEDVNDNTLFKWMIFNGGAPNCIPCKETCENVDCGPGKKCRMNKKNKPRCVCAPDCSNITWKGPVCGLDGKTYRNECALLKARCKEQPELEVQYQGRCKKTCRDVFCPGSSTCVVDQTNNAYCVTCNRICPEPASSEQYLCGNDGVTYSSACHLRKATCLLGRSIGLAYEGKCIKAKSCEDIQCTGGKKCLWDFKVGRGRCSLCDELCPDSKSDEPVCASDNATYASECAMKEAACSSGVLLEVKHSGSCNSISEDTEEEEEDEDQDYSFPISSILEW
# Sequence of Streptavidin (Streptomyces avidinii) (P22629 whole entry, looked up): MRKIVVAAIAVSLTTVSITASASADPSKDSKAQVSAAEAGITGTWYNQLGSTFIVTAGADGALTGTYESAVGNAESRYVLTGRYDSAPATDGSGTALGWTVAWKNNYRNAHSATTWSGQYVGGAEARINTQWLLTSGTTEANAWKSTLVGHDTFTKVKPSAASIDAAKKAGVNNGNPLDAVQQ
# Sequence of Luciferin 4-monooxygenase (Photinus pyralis) (P08659 whole entry, looked up): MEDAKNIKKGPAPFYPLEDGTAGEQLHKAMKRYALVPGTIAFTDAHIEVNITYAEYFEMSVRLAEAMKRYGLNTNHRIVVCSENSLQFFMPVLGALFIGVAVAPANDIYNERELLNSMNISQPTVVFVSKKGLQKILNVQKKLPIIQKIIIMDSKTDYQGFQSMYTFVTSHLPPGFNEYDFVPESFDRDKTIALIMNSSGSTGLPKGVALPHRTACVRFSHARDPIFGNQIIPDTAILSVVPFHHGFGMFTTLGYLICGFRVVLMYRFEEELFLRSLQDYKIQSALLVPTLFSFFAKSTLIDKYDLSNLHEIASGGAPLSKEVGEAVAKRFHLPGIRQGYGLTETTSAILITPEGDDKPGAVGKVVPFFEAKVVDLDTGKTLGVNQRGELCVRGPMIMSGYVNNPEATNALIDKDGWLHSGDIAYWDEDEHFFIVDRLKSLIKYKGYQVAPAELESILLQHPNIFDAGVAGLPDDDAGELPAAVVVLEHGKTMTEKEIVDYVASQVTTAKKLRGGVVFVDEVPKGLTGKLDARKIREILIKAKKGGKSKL
# Sequence of Torsin-1A (Homo sapiens) (O14656 whole entry, looked up): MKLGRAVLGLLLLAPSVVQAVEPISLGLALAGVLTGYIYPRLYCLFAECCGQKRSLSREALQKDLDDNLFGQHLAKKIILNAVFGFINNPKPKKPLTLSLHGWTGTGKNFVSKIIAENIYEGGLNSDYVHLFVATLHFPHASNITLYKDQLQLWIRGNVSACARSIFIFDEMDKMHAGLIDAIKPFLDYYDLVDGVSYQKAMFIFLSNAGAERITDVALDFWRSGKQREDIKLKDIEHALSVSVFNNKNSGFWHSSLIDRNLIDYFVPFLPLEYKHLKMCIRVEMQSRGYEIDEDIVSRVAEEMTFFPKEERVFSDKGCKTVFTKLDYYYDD
SMILES,composite z-score [1],composite z-score [2],composite z-score [3],composite z-score [4],composite z-score [5],composite z-score [6],z-score [7],composite z-score (Lefty1),composite z-score [8],z-score [9],composite z-score [10],z-score [11],z-score [12],z-score [13],z-score [14],composite z-score [15],composite z-score [16],composite z-score (Torsin-1A (Homo sapiens) [17]),composite z-score (Torsin-1A (Homo sapiens) [18]),composite z-score [19]
CC(=O)n1cc(C(O)C2C=CC3C(=O)N(c4ccccc4)C(=O)C3N2Nc2ccccc2F)c2ccccc21 (stereo not given),1.01,0.726,0.251,1.02,-1.04,-0.89,-1.16,-0.274,0.0832,1.34 (inactive),-0.296,-3.27 (inactive),-1.69 (inactive),-0.172 (inactive),0.499 (inactive),0.0289,-0.157,-0.561,0.495,-0.813
O=C1O[C@@H](c2ccccc2)[C@@H](c2ccccc2)N2[C@@H](c3ccc(OCCO)cc3)[C@]3(C(=O)Nc4ccc(C#CCCO)cc43)[C@@H](C(=O)Nc3nc4ccccc4s3)[C@H]12,0.324,1.13,0.256,0.978,1.4,0.474,-2.19,0.502,0.468,-0.7 (inactive),0.482,-2.56 (inactive),-0.397 (inactive),0.389 (inactive),0.0759 (inactive),1.05,0.0291,0.222,0.79,0.589
CN1C=C(C(=O)OCCS(C)(=O)=O)C(C(=O)OCCS(C)(=O)=O)=CC(CCCO)=CC1c1ccc(CN2CCCC2)cc1 (stereo not given),1.29,1.26,0.666,0.894,1.06,0.546,3.43,1.23,0.837,-2.16 (inactive),0.531,-0.209 (inactive),0.356 (inactive),5.05 (inactive),-0.267 (inactive),1.24,0.253,0.244,1.19,1.06
C=C(CCCC)C(=O)CC[C@H](OC(C)=O)c1ccccc1OCCO,0.0808,-0.167,-0.176,-0.107,1.16,0.105,-0.012,1.36,0.737,-0.722 (inactive),0.241,-4.57 (inactive),1.09 (inactive),8.25 (active),-0.195 (inactive),-0.478,0.0902,-1.49,-0.447,1.42
C=C(C(=O)CC[C@@H](OC(C)=O)c1cccc(OCCO)c1)C(C)C,0.83,0.54,0.217,-0.281,0.549,-0.531,-0.106,0.889,0.449,-1.08 (inactive),-0.162,-0.344 (inactive),0.0482 (inactive),2.29 (inactive),1.23 (inactive),-0.377,0.0053,1.93,0.456,2
